Source: PubChem BioAssay
TDP1 cell CPT: DT40-hTDP1 cell growth loss with CPT | AID 686979 | actives 12% (n = 420,000) | chicken DT40 Tdp1-/-;hTDP1 cells + 20 nM CPT, ATP luminescence, 48 h | Potency, µM (highest dose often 46.2 µM), for inactives: at the highest dose activity change, negative = growth inhibition, most hits filed as inhibitors; also: potency is read from the fitted curve at half-maximal effect; nearly all actives have a fitted effect of over 55% in size
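Chicken DT40 Tdp1-/- cells complemented with human TDP1, 400 cells/well, exposed to compounds plus 20 nM camptothecin for at least 48 h at 37 C; viability read as ATP content by CellTiter-Glo luminescence.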
LDHA block: blocks human lactate dehydrogenase A. P00338. activity change, % (values are at about 110 or 230 µM). purified LDHA, NADH/diaphorase-resazurin fluorescence; active compounds read low. actives 0.15% (n = 480,000). AID 1347041; in the data active = activity change below about -30%; inconclusive = mostly about -25% to -30%;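 also: plate controls were DMSO wells for no effect and wells without enzyme for full effect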
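Remaining NADH was detected by diaphorase (0.133 mg/mL) converting 37 µM resazurin to fluorescent resorufin, read at 0 and 20 minutes. The preceding 5-minute room-temperature reaction used 2 nM LDHA, 0.2 mM sodium pyruvate and 0.06 mM NADH at pH 7.4.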
IL1B secr inh: blocks inflammasome-driven IL-1 beta release. THP-1 LPS/ATP IL-1B secretion, AlphaLISA, 16 h; active compounds read low. activity change, % at 57.5 µM. actives 4.7% (n = 360,000). AID 743279; in the data active = activity change below about -50%; inconclusive = mostly about -30% to -49%
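Secreted IL-1B measured by AlphaLISA bead assay after 16 h compound exposure of THP-1 cells; compounds (final up to 57.5 uM) added 1 h before LPS (250 ng/mL) and ATP (1.25 mM) stimulation; lower signal means less secretion.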
RORg inh: inhibitors of mouse ROR gamma transcriptional activity; actives 5.4% (n = 310,000); Potency, µM (highest dose often 53.6 µM), for inactives: top-dose activity change, negative = inhibition, most hits filed as inhibitors; P51450; Drosophila S2 Gal4-RORgamma UAS-luciferase reporter, 20 h; also: potency is read from the fitted curve at half-maximal effect; nearly all actives have a fitted effect of over 60% in size
Target sequence (P51450 whole entry, looked up, the tested form may be a part): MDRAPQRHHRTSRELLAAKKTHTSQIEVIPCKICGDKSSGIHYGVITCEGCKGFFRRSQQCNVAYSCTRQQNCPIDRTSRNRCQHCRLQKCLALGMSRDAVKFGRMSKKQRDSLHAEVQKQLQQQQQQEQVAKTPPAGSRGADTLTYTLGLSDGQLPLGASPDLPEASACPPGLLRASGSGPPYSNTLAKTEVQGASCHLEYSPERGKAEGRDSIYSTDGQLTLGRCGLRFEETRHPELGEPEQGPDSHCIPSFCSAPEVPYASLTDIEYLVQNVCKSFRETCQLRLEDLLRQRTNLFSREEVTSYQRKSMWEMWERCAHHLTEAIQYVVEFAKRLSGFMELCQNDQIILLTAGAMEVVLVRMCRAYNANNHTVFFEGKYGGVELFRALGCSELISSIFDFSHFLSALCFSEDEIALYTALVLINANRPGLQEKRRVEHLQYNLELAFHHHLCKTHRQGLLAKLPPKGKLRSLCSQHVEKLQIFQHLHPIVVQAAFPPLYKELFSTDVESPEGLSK
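Drosophila Schneider cells stably carrying a metallothionein-driven Gal4 DBD–ROR gamma fusion and a UAS-Photinus luciferase reporter were exposed to compound for 1 hr, then induced with copper sulfate (700 uM final) for 20 hr at ambient temperature before luminescence reading.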
Gal4-VP16 FLuc: inhibits Gal4-VP16 luciferase reporter, ROR gamma counter-screen | Potency, µM (series often up to 53.6 µM), for inactives: at the top dose activity, negative = inhibition, hits mostly inhibitors | Drosophila S2 Gal4-VP16 UAS-luciferase, luminescence, 20 h | actives 3.5% (n = 310,000);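 also: Gal4-VP16 expression switched on by copper sulfate through the metallothionein promoter; potency is read from the fitted curve at half-maximal effect; nearly all actives have a fitted effect of over 50% in size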
DT40 TDP1 no CPT: qHTS for Inhibitors of human tyrosyl-DNA phosphodiesterase 1 (TDP1): qHTS in cells in absence of CPT; actives 15% (n = 420,000); Potency, µM (titrated, usually from 46.2 µM), for the others: top-dose activity change, negative = growth inhibition, most hits filed as inhibitors; DT40 Tdp1-/- hTDP1 cells, no CPT, ATP luminescence, 48 h; also: potency is read from the fitted curve at half-maximal effect; nearly all actives have a fitted effect of over 55% in size
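Readout: luminescence from CellTiter-Glo after 30 min in the dark at RT. Cells: DT40 Tdp1-/- with stable hTDP1, 400/well. Exposure: compounds alone, ≥48 hr, 37 °C.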
Active calls of the source: *; i = inactive; ? = inconclusive; · = no result given. Rows were chosen to be rich in hits. Some 18% of all compounds tested hit in one or more screens of this group. Unless noted, calls follow the shape of the dose curve; as a rule, active = well fitted curve in the direction sought with a large enough effect; inconclusive = small, poorly fitted or top-dose-only effect, or another doubt; inactive = no such curve, though single readings can be large; an effect the other way counts as inactive or inconclusive. Unless noted, % is scaled to controls: 0 for no effect and ±100 for the full control effect.

SMILES	TDP1 cell CPT	LDHA block	IL1B secr inh	RORg inh	Gal4-VP16 FLuc	DT40 TDP1 no CPT
COCCNC(=S)Nc1ccccc1Cc1ccccc1	2%	1	0	3.5µM*	10µM*	14%
COc1ccc2nc(C)c(C(=O)Nc3cccc(C)n3)cc2c1	·	4	·	·	·	·
Cc1ccc(NC(=O)C2(C)CCN2C(=O)Cc2ccccc2)cc1C (configuration not stated)	?	-5	9	·	·	16µM*
COc1ccc2c(=O)c3c(=O)n(Cc4ccco4)c(-c4ccc(C)cc4)nc3oc2c1	?	-3	41	-10%	-1%	?
O=S(Cc1ccccc1)Cc1c(Cl)cccc1Cl (configuration not stated)	·	-1	·	·	·	·
S=C1NC2(CCCCC2)Nc2ccccc21	?	-3	12	7.1µM*	?	?
CC(C)(C)C(=O)Nc1sc(-c2ccccc2)cc1C(=O)O	?	-20	-78*	?	-4%	?
COc1cc(Br)c(C2CC(=O)NC(C)=C2C(=O)OCc2ccc(C)cc2)cc1OC (configuration not stated)	·	9	·	·	·	·
COc1ccc(-c2noc(C(C)Oc3cccc(Cl)c3)n2)cc1 (configuration not stated)	·	1	·	·	·	·
COC(=O)c1sccc1NC(=S)Nc1ccc(OC)cc1	-5%	-8	-7	6.3µM*	14µM*	-8%
COC(=O)c1c(NC(=O)CN2CCNC(=O)C2)sc2c1CCCCC2	·	1	·	·	·	·
Cc1ccccc1Cc1sc(N)nc1C	·	1	·	·	·	·
COc1ccc(C)c2sc(N(CCN(C)C)C(=O)/C=C/c3cccs3)nc12	?	0	-71*	-44%	?	?
CC(=O)c1c(C(C)=O)c(C)n(-c2ccc(O)cc2)c1C	-15%	1	13	-1%	18%	-12%
CNc1nc2c(c(=O)n(C)c(=O)n2C)n1CC(O)COc1ccc(C)cc1 (configuration not stated)	·	0	·	·	·	·
COc1ccccc1Cc1c(C2CCCCC2)nc2ccc(Cl)cn12	23µM*	-4	-14	·	·	26µM*
COC(=O)C1(NC(=O)CCNC(=O)C2CCCC2)CCC(C)CC1 (configuration not stated)	·	0	·	·	·	·
CN(C)c1ccc(/C=C/c2ccnc3ccccc23)cc1Br	8.9µM*	5	·	·	·	7.1µM*
CCCCCCn1c(CN2CCN(C(=O)OCC)CC2)nc2c1c(=O)n(C)c(=O)n2C	21µM*	-1	16	·	·	?
COc1ccc(NC(=S)NCCCc2ccccc2)cc1	?	-1	-6	3.5µM*	13µM*	?
Cc1ccc(Cn2c(=O)n(Cc3ccco3)c(=O)c3oc4ccccc4c32)cc1	-6%	1	·	·	·	-10%
COc1cccc(C2=CC(c3ccc(N(C)C)cc3)n3nnnc3N2)c1 (configuration not stated)	21µM*	12	-3	-38%	4%	13µM*
COc1ccc(C2/C=C\CN(C(=O)c3ccccc3)CC(=O)N2Cc2cccc(F)c2)cc1 (configuration not stated)	?	-7	0	·	·	-64%
CNc1ccc(Br)cc(C(=O)/C=C/c2ccc(OC)cc2OC)c1=O	9.2µM*	36	?	-39%	-17%	15µM*
COc1cc(C(=O)NCC(=O)N/N=C/c2ccccn2)cc(OC)c1OC	14%	-7	10	3%	2%	-3%
SMILES	TDP1 cell CPT	LDHA block	IL1B secr inh	RORg inh	Gal4-VP16 FLuc	DT40 TDP1 no CPT
O=C(CSc1nc2ccccc2s1)NNC(=S)Nc1ccc(Cl)cc1	-5%	-12	25	5µM*	8.9µM*	?
Cc1ccc(/C(O)=C2\C(=O)C(=O)NC2c2ccc(Br)cc2)cc1 (configuration not stated)	·	6	·	·	·	·
CC(C)(C)c1ccc(/C=N/O)cc1	·	1	·	·	·	·
COc1cc(NC(=O)c2ccccn2)cc(OC)c1OC	16µM*	3	3	-5%	-11%	?
CN1CC=C2C(C#N)=C(N)C(C#N)(C#N)[C@H](c3ccoc3)[C@H]2C1	?	18	21	-4%	-5%	21µM*
COc1ccc(S(=O)(=O)N(CC(=O)N2CCN(c3ccccc3)CC2)c2ccccc2)cc1	-29%	0	-13	2%	6%	?
COCCn1c(=O)[nH]c2cc(C(=O)N3CCN(c4cccc(C(F)(F)F)c4)CC3)ccc2c1=O	21µM*	-5	-7	?	?	13µM*
Cc1ccc(S(=O)(=O)NCC2CCC(C(=O)NCC(=O)NCc3ccco3)CC2)cc1 (configuration not stated)	·	-7	·	·	·	·
COc1ccc(-c2ccc3[nH]c4c(c3c2)CCN2C(=O)[C@@H]([C@H](C)O)[C@@H](N(C)C(=O)Nc3ccc(F)cc3)C[C@@H]42)cc1	?	-31*	?	·	·	12µM*
COc1ccc(S(=O)(=O)Nc2cccc3ccccc23)cc1	·	-2	·	·	·	·
COc1cc(OC)c(/C=C/c2ccc3ccccc3n2)c(OC)c1	0.1µM*	·	·	·	·	0.1µM*
CCc1cccc2c(C(=O)COC(=O)c3cccs3)c[nH]c12	·	5	·	·	·	·
CCOC(=O)N1CC=C2C(C#N)=C(N)C(C#N)(C#N)[C@H](c3ccc(OCC)c(OCC)c3)[C@H]2C1	?	-1	-14	15%	-2%	-28%
CC(/C=C/C=C/c1ccccc1)=N/NC(=O)CNc1ccccc1C	10µM*	-5	6	0%	13%	?
COc1ccc(-n2ncc(C(=O)N3CCN(Cc4ccccc4)CC3)c2C2CCN(C(=O)OC(C)(C)C)CC2)cc1	13µM*	0	·	·	·	21µM*
Cc1cc(C)c2nc(N(CCCN(C)C)C(=O)C3=COCCO3)sc2c1	16µM*	-4	?	·	·	21µM*
CCCCN1C(=O)C2(C(=C(O)c3ccc4c(c3)OCCO4)C(=O)C(=O)N2CCOC)c2ccccc21 (configuration not stated)	·	3	·	·	·	·
COc1ccc(C)cc1NC(=O)CSc1nnc2c3cc(-c4ccc(Cl)cc4)nn3ccn12	·	-9	·	·	·	·
